The sample as a whole holds a higher share of hits than the screen did.
Pf Dd2 inh: Plasmodium falciparum Dd2 growth inhibition; P. falciparum Dd2 growth, SYBR Green, 72 h; Potency, µM (doses to about 28.9 µM), hits mostly inhibitors; 120,000 tested, 4.3% active; AID 1347417; active = well fitted inhibition curve with a large enough effect; note: nearly all actives have a fitted effect of over 65% in size
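Readout: SYBR Green fluorescence, 485 nm excitation, 535 nm emission, after ~16 h lysis at 37C. Before that, Dd2-infected red cells (2.5% hematocrit) grew 72 h with compound, 29 uM top final concentration.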
Large screens that a line does not name were inactive.

COc1cccc(S(=O)(=O)NCCc2noc(-c3cccnc3)n2)c1	none
O=C(CN1C(=O)C2(SCC(=O)N2c2ccccc2)c2ccccc21)NCc1ccccc1 (stereo not given)	none
Cc1cnc(CC2CCN(C(=O)c3ccco3)CC2)n1CC1CC1	none
COc1ccc(Cl)cc1NC(=O)c1c(NCc2sccc2C)sc2c1CCCC2	Pf Dd2 inh 13µM
C=CCOC(=O)Nc1nc2c(s1)C[C@@H]1[C@](C)(CO)[C@H](O)CC[C@@]1(C)[C@@H]2CC(=O)NCCN1CCOCC1	none
COCCC(=O)N1CCC2(CCN(Cc3cccc(C)c3)CC2)C(CO)C1 (stereo not given)	none
Cc1ccc(C(=O)N2CCCC3(CC(c4cccc(C(F)(F)F)c4)=NO3)C2)cc1 (stereo not given)	none
CSc1cccc(NC(=O)Cn2nc3n(c2=O)CCCCC3)c1	none
O=C(NCc1cccnc1)c1nc(-c2ccc(F)cc2)c2cnccn12	none
CC(=O)N1CCC(N2CC[C@H](CO)[C@H](N(C)C)C2)CC1	none
Cc1ccc(/C=C/c2onc(C)c2S(=O)(=O)N2CCC(C(=O)N3CCN(c4cccc(C)c4)C(C)C3)CC2)cc1 (stereo not given)	none
O=C(COc1ccc(NC(=O)C2CC2)cn1)NCc1ccccc1F	none
CC(=O)c1ccc(NC(=O)CCSc2nc(-c3ccco3)cc(C(F)(F)F)n2)cc1	none
COCCNc1nc(-c2c(C)noc2C)cc2cc(C(C)C)oc12	none
Cn1cc(-c2cn(C)c(=O)n3cc(COc4ccc(Cl)cc4)nc23)cn1	none
O=c1c2oc3ccccc3c2n(Cc2cccc(Cl)c2)c(=O)n1Cc1ccc2c(c1)OCO2	Pf Dd2 inh 10µM
COCCCNC(=O)N1C[C@@H]2CCCN3CCC[C@@H]([C@H]23)[C@H]1CCCC(=O)NCC1CC1	none
COC(=O)[C@@H](Cc1cccnc1)NC(=O)[C@H]1CN(C(C)=O)CCN1C(=O)N1CCOCC1	none
CCOC(=O)c1sc(NC(=O)c2nc(SC)ncc2Cl)c(C(=O)OCC)c1C	none
CCOC(=O)C1CCN(C(=O)Cc2ccc(N(Cc3ccccc3)C(=O)c3ccco3)cc2)CC1	Pf Dd2 inh 1.41µM
COc1ccc(-n2cccn2)c(CN2CC[C@H](CO)[C@H](O)C2)c1	none
CCc1nc2c(c(-c3ccc(Cl)cc3)n1)CN(Cc1cccc(F)c1)CC2	Pf Dd2 inh 10µM
O=C1NCC2(CCN(Cc3ccc(F)cc3)CC2)Oc2ccccc21	none
Cc1ccc(N2Cc3c(NCCO)ncnc3N(C)CC2=O)cc1	none
Cc1nc(CCC(=O)N2CCc3c(nc(-c4ccccc4)[nH]c3=O)C2)n[nH]1	none
CC(C)c1ccc(S(=O)(=O)N2CCC3(CCCNC3)C2)cc1 (stereo not given)	Pf Dd2 inh 5µM
O=C1NC(=NC2CCCCC2)C2(CCN(CC3CCCCC3)CC2)N1c1cccnc1	none
Cc1ccc(Cl)cc1N1CCN(C(=O)C2CCN(S(=O)(=O)c3ccc4c(c3)oc(=O)n4C)CC2)CC1	none
Cc1nc(-c2c3n(c(=O)n(CC(=O)Nc4ccc(F)cc4)c2=O)CCCC3)no1	none
CC(C)(C)OC(=O)N1CCC(c2c(C(=O)NCCN3CCCC3)cnn2-c2ccc(Cl)cc2)CC1	Pf Dd2 inh 7.1µM
CN(CCc1ccccn1)C(=O)[C@@]12CCCC[C@H]1N(C)C(=O)CC2	none
Cc1ccc(C)c(N2CCN(S(=O)(=O)c3cc(Br)cc4c3N(C(=O)C3CC3)CC4)CC2)c1	none
COc1ccc(OC)c(NC(=O)Cn2cc(C(=O)c3ccccc3)c3ccccc32)c1	none
Cc1ccnc(N2CC3CCC(C2)N3CC(F)(F)F)c1[N+](=O)[O-]	none
COc1cccc(NC(=O)c2ccc3c(c2)NC(C)(COCCN(C)C)CO3)c1 (stereo not given)	none
Cc1cccc(CNC(=O)C2CC(c3ccc(F)c(C)c3)CN(C(=O)c3ccccc3)C2)c1 (stereo not given)	none
Cc1ccc(CN2C[C@@H]3C(=O)N(CCCN4CCCC4=O)C(=O)[C@@H]3C2)cc1	none
CCOC(=O)C1CCN(c2cc3c(cc2NC(=O)c2ccccc2Cl)n(C)c(=O)n3C)CC1	Pf Dd2 inh 11µM
Oc1ccc(CCC2CCCCN2Cc2nc(Cc3cccc(F)c3)no2)cc1 (stereo not given)	Pf Dd2 inh 5.01µM
CS(=O)(=O)Nc1ccc(C2(C(=O)NCc3ccccc3Cl)CCCCC2)cc1	none
CC1=C[C@@H](CNCCN2CCOCC2)[C@H](C(C)C)C[C@H]1Cc1nnc(-c2ccccc2)o1	Pf Dd2 inh 3.98µM
Cc1ccccc1-c1nc2cnccn2c1NCCC(=O)N1CCC(C)CC1	none
COc1ccc(NC(=O)c2ccc3c(=O)n4nc(Nc5ccccc5C)sc4nc3c2)cc1Cl	none
O=C(c1cccc(C(F)(F)F)c1)N1CCC(Oc2ncccc2C(=O)N2CCCCC2)C1 (stereo not given)	none
CN(C)c1cccc(C(=O)Nc2cccc(-c3nnc4n3CCCC4)c2)c1	Pf Dd2 inh 4.5µM
CNC(=O)c1c(NC(=O)/C=C/c2ccccc2)sc2c1CCC2	none
CCc1nc2c(c(-c3ccc(Cl)cc3)n1)CN(C(=O)c1ccccc1F)CC2	none
CN1C[C@@H](NC(=O)NC2CCCCC2)C[C@H]1c1nc(-c2cnccn2)no1	none
CC(=O)c1ccc(NC(=O)c2cc3sccc3n2Cc2ccc(F)cc2)cc1	none
Cc1ccc(NCc2cccn2-c2nnc(N3CCC(C(=O)NC(C)C)CC3)s2)cc1	none
